What was measured:
Assay in all cases: PBM binding z-score (relative to random genomic background probes); higher = stronger binding; sequences stand for … in GC…GCGATTGACAGCGTAGAATGAAGG
[1] = tested on: FXR:RXRa (NR concentration 270 nM, RXRa partner concentration 90 nM)
Summary of the method: (§1)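 Custom Agilent 4×180K protein-binding microarrays carried double-stranded probes, each with a 34-nt variable region. These regions held direct-repeat seeds, single-nucleotide variants, half-site ablations and random human genomic background sequences. Ligand-free nuclear receptor dimers were incubated on the arrays for 1 h, antibodies against each partner (one per run) detected binding, and scanned fluorescence was regression-normalized. Binding z-scores take the random background probes as reference.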

[2] = tested on: LXRa:RXRa (NR concentration 270 nM, RXRa partner concentration 90 nM)
Summary of the method: as §1

[3] = tested on: LXRa homodimer (NR concentration 270 nM)
Summary of the method: as §1

[4] = tested on: LXRb:RXRa (NR concentration 270 nM, RXRa partner concentration 90 nM)
Summary of the method: as §1

[5] = tested on: LXRb homodimer (NR concentration 270 nM)
Summary of the method: as §1

[6] = tested on: PPARa:RXRa (NR concentration 270 nM, RXRa partner concentration 90 nM)
Summary of the method: as §1

[7] = tested on: PPARg:RXRa (NR concentration 180 nM, RXRa partner concentration 90 nM)
Summary of the method: as §1

[8] = tested on: PPARg:RXRa 270nM:90nM, anti-RXR (NR concentration 270 nM, RXRa partner concentration 90 nM)
Summary of the method: as §1

[9] = tested on: PPARg:RXRa 30nM:10nM, anti-RXR (NR concentration 30 nM, RXRa partner concentration 10 nM)
Summary of the method: as §1

[10] = tested on: PPARg:RXRa 90nM:30nM, anti-RXR (NR concentration 90 nM, RXRa partner concentration 30 nM)
Summary of the method: as §1

[11] = tested on: PPARg:RXRa DBDmut IVT, anti-RXR (DBD mutation: RXRa K156A/R161A, NR concentration 270 nM, RXRa partner concentration 90 nM)
Summary of the method: as §1

[12] = tested on: PPARg:RXRa IVT, anti-PPARg (NR concentration 270 nM, RXRa partner concentration 90 nM)
Summary of the method: as §1

[13] = tested on: PPARg DBDmut:RXRa IVT, anti-PPARg (DBD mutation: PPARg1 K132A/R137A, NR concentration 270 nM, RXRa partner concentration 90 nM)
Summary of the method: as §1

[14] = tested on: PPARg DBDmut IVT, anti-PPARg (DBD mutation: PPARg1 K132A/R137A, NR concentration 270 nM)
Summary of the method: as §1

[15] = tested on: PPARg homodimer (NR concentration 180 nM)
Summary of the method: as §1

[16] = tested on: PXR:RXRa (NR concentration 270 nM, RXRa partner concentration 90 nM)
Summary of the method: as §1

[17] = tested on: PXR homodimer (NR concentration 270 nM)
Summary of the method: as §1

[18] = tested on: RARa:RXR (NR concentration 270 nM, RXRa partner concentration 90 nM)
Summary of the method: as §1

[19] = tested on: RARa homodimer (NR concentration 270 nM)
Summary of the method: as §1

[20] = tested on: RARb:RXRa (NR concentration 270 nM, RXRa partner concentration 90 nM)
Summary of the method: as §1

Sequence	PBM binding z-score [1]	PBM binding z-score [2]	PBM binding z-score [3]	PBM binding z-score [4]	PBM binding z-score [5]	PBM binding z-score [6]	PBM binding z-score [7]	PBM binding z-score [8]	PBM binding z-score [9]	PBM binding z-score [10]	PBM binding z-score [11]	PBM binding z-score [12]	PBM binding z-score [13]	PBM binding z-score [14]	PBM binding z-score [15]	PBM binding z-score [16]	PBM binding z-score [17]	PBM binding z-score [18]	PBM binding z-score [19]	PBM binding z-score [20]
GATACAGGGTCAACGCCAGAGTACGCGTATTGAT	7	4.57	-0.128	3.91	0.0606	5.69	6.17	5.78	2.67	4.5	3.53	4.25	0.296	0.699	2.98	4.11	0.215	5.05	0.72	4.7
CGTCCAAGGTCAAAGGACAGTGAAGAGATGACGG	6.9	5.32	0.749	3.74	1.13	5.6	5.59	5.73	2.46	4.8	2.81	3.71	1.49	0.353	2.89	3.74	0.957	4.39	0.706	5.21
ATCTCTAGGTAAAGATAGTTCAGTGAGTGCAAAT	-0.0159	4.06	1.22	0.833	0.569	0.673	0.242	0.661	0.182	0.714	2.29	1.9	0.931	0.67	0.928	3.93	11.4	0.596	0.987	0.924
TAGCCTAGGTCATGGGCCAGTATCCCACGCGAAC	4.49	3.17	0.378	2.29	-0.295	4.04	3.88	3.41	0.754	2.6	1.1	3.14	0.396	-0.233	1.33	1.43	-0.353	2.55	-0.117	3.74
TAGCATAGGTCATGGGCCAGTATACCACGCGAAC	6.75	5.37	0.897	4.03	0.148	5.98	5.56	5.31	2.04	4.24	0.625	2.53	0.682	0.0731	2.07	3.23	-0.144	4.27	0.528	4.41
GCTGCTAGGTCAACTGATGGTCAGCAAAAGCTCG	4.32	3.25	0.157	2.12	0.113	3.81	2.95	3.41	0.384	2.37	4.86	3.95	-0.344	0.121	1.67	1.68	-0.304	2.93	0.266	4.52
TCGGCTAGGTCAGTTGGTCAGCTAACGAGCTGCC	1.1	0.58	-0.132	0.27	-0.753	1.48	0.0282	1.28	0.913	1.11	1.62	1.9	-0.718	-0.778	0.3	0.186	-0.113	0.266	-0.561	3.52
TAGCCTAGGTCATGCAGGCCAGTATAGTGTCGGC	3.92	2.91	0.151	1.7	-0.186	3.38	2.19	2.37	0.209	1.34	1.84	2.9	0.61	0.0782	1.52	1.77	-0.409	2.37	-0.161	3.66
TCAAATAGGTAAATGCTAGGTGAAAGTCCGATCT	1.32	0.737	-0.0235	0.834	-0.239	1.52	0.685	2.74	4.4	3.68	3.54	2.47	0.483	0.699	0.99	0.653	0.443	1.16	1.43	0.7
CCTACTGGGCCAAAGGTCATTGGTTCCAATGCTC	5.06	5.15	4.28	4.94	0.631	6.49	11.6	9.63	10.5	10.3	5.02	6.55	0.0482	-0.387	2.89	5.41	2.21	6.04	0.819	4.51
ATATGTAGGTTAAGGGTAATTCAGGTTGGTTCGC	1.39	2.14	1.04	1.72	0.767	4.6	8.65	7.77	8.77	8.33	7.67	7.16	1.52	1.87	2.15	1.74	1.44	1.63	2.31	1.69
CCAGACAGCTGAAAGGTAACTCAGTCTGGTACGC	-0.259	-0.27	-0.368	-0.00199	-0.748	0.193	0.377	-0.223	-0.581	-0.401	-0.0276	-0.495	-0.361	-0.671	-0.141	-0.177	-0.344	0.0105	-0.368	0.0484
CCTACTGGGCCAAGGTTATTGATCAGTCAAAGCA	0.116	0.594	-0.113	0.269	-0.596	1.78	2.64	3.06	0.701	2.48	3.46	3.58	-0.243	-0.723	0.597	0.145	-0.133	0.421	-0.486	0.659
CCTAGCAGGCCAATCTGGTTCACTCAAGGCTTGA	-0.121	0.131	-0.596	-0.16	-0.887	0.0157	-0.419	-0.488	-0.776	-0.865	1.85	0.21	-1.28	-0.685	-0.281	0.784	-0.545	0.161	-0.882	0.201
ACAGTCAGGTGATGAAGGTAACTCAGGCTATCAT	0.11	-0.185	-0.351	-0.331	-0.338	0.116	0.349	-0.0826	0.0143	-0.0221	0.347	0.415	0.348	0.294	0.022	-0.36	-0.211	0.136	-0.284	0.503
TAGCCTAGGTCACTGGGCCAGTATAGTACGCATC	3.22	2.31	-0.331	1.92	-0.779	4	5.05	4.62	1.68	3.41	3.48	5.27	1.2	0.865	0.976	1.32	-0.648	1.93	-0.15	3.91
TGTCAAAGTTCAAAGGCAACGTAAGTATCCACAC	6.68	6.1	4.08	3.86	1.39	5.04	8	7.39	5	7.03	-0.195	3.82	1.26	1.83	3.71	4.86	2.97	3.97	1.3	4.97
ATCTCTAGGTATCAAGTTCAGTGAAAGAGAGGAC	0.749	0.772	0.719	0.674	1.24	0.806	0.577	1.44	0.214	1.15	0.507	1.03	1.04	1.12	0.949	1.05	2.18	0.725	1.18	1.59
TCTATTAGTTGAAGGTCAACCGACGAGTCCGTTT	3.86	4.66	4.55	3.9	1.95	3.95	1.56	3.57	3.89	3.78	2.82	2.45	1.21	0.836	3.86	4.22	2.78	4.4	3.23	4.02
CGAACGAGGGCATGAGCTGATAGCAAATGCCGAT	0.486	0.253	-0.266	0.0131	-0.954	1.39	1.02	0.67	-0.212	0.364	2.42	1.97	0.174	-0.689	-0.392	0.327	-0.221	0.529	-0.331	1.87
TAGCCTAGGTCATCCGGGCCAGTATAGTGTCGGC	4.52	3.54	0.755	2	0.281	3.48	1.95	2.35	0.0412	1.5	1.42	2.94	0.0914	-0.657	1.35	2.07	0.0405	2.61	-0.259	3.77
TCTTGTAGGTCAAGCAGGTTAAGAAAGCCTGAGT	5.29	4.34	1.19	3.44	0.725	5.22	7.42	6.59	4.79	6.42	7.24	8.12	1.76	1.83	1.66	3.63	0.673	3.68	0.596	4.34
TAGCCTAGATCATTCAGGGGCCAGTATAGAAAGC	-0.33	-0.505	-0.351	-0.00287	-0.168	0.0623	0.276	0.125	-0.256	-0.407	1.21	1.03	-0.343	0.115	-0.77	-0.495	-0.234	0.0251	-0.596	0.0871
GCAGACAGGTAAAACGCAGGTAACTCAGGGTGGC	-0.253	-0.37	-0.412	-0.448	-0.917	-0.183	0.515	-0.433	-0.834	-0.835	-0.691	-0.804	-1.23	-0.839	-0.847	-0.561	-0.484	-0.286	-0.674	-0.486
ATAGAAAGGTCGAGGTGAGTATAGAGAAAGGGAA	4.25	3.22	0.369	2.75	0.952	4.36	3.26	3.43	1.67	2.2	0.449	1.99	1.74	0.872	2.34	2.55	0.613	3.6	1.71	4
TCATATAGGTAAATGCTAGGTGAAAGTGCGATCT	1.14	1.17	0.315	0.829	0.24	1.87	1.89	3.48	3.99	3.81	4.06	3.13	0.822	0.878	1.41	0.653	0.401	1.12	1.15	0.649
GCTCGGAGGACAAGGTCAGAGCATTGTCCGTAGA	1.99	1.75	-0.445	1.15	-0.84	2.48	0.798	1.67	-0.55	0.636	-0.234	0.996	-1.46	-0.733	0.964	1.69	-0.0134	2.26	-0.974	3.38
ACTAGCAGGCCAAGGGTCACTTAAGATTAGTCCG	2.62	2.89	0.394	3	-0.323	4.28	8.13	7.44	5.78	8.65	1.3	3.66	0.182	-0.252	2.04	3.33	-0.0435	4.13	0.362	3.39
ACTCGGAGGACAAAGGACAGAGCTACGCCAGTGA	-0.12	-0.373	-0.502	-0.866	-0.449	-0.215	1.23	1.16	0.109	0.942	-0.0501	-0.429	-0.346	-1.22	-0.327	-0.688	-0.112	-0.495	-0.7	1.62
